Experimental data reported in PubChem BioAssay (Tox21).
Results filed as inconclusive are left out. Where a call stands in place of a potency, no number is given. Unmarked numbers belong to inactive results. Active and inactive are the calls of the source. The call rests on the fitted dose curve.

Molecular target: Muscarinic acetylcholine receptor M1 (Homo sapiens) (UniProt P11229)
Assay: Cholinergic receptor muscarinic 1 (CHRM1) small molecule antagonists, cell-based qHTS assay (AID 1963588); further: nearly all actives have a fitted effect of over 40% in size
Details: CHRM1-CHO antagonist mode, calcium flux fluorescence; series mostly up to 61.5 µM
Source text: National Center for Advancing Translational Sciences [NCATS]
Division of Preclinical Innovation [DPI]
U.S. Environmental Protection Agency [EPA]
National Institutes of Environmental Health Sciences [NIEHS]
National Toxicology Program [NTP]
U.S. Food and Drug Administration [FDA]
The CHRM1 is a muscarinic receptor. This receptor plays a crucial role in learning and memory processes and has long been identified as a promising therapeutic target for the improvement of cognitive decline in Alzheimer's disease (AD). The CHRM1-CHO cell line stably expressing human muscarinic acetylcholine receptor M1 (CHRM1) can be used for screening agonists and antagonists of interactions between CHRM1 and its ligands. The CHRM1-CHO Calcium Flux Assay is a homogeneous fluorescence-based assay for detecting the intracellular calcium level using FDSS kinetic plate reader system.
Tox21 Assay Protocol Summary:
CHRM1-CHO cells were dispensed at 1000 cells/3uL/well in 1536-well black-clear bottom plates using a Multidrop Dispenser. After the assay plates were incubated at a 37 C/5% CO2 incubator for 18 h, 3 uL of Dye Loading Buffer was transferred to the assay plate by a Flying Reagent Dispenser. The assay plates were incubated at 37 C for 1h. For antagonist mode, 23 nL of compounds dissolved in DMSO, positive controls or DMSO only was transferred to the assay plate by a pin tool. After 5 min incubation at room temperature, 1.5 uL of acetylcholine at 50nM was added to each well. The fluorescence intensity in the plates was measured using FDSS 7000EX kinetic plate reader for 3 min at 1 sec intervals. Each test compound was measured at 15 concentrations in three independent runs.
Potency means the concentration at half of the fitted maximal effect.

Chain of Muscarinic acetylcholine receptor M1 (Homo sapiens) (P11229 whole entry, looked up): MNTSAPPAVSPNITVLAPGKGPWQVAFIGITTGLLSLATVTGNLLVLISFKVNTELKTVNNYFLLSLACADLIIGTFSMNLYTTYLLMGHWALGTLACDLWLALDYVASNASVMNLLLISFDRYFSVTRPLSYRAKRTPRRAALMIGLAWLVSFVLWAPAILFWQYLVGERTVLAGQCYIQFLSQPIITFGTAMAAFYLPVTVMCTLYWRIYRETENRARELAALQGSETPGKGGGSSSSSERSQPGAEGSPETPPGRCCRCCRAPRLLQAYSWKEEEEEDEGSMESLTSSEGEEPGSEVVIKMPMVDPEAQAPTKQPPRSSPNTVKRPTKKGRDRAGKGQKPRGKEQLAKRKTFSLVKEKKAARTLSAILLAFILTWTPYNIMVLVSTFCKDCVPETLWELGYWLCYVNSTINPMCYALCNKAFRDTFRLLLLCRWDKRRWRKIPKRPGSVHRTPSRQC

| Compound | Potency | activity, negative = inhibition |
| --- | --- | --- |
| NC(=O)N(O)[C@@H]1COc2cc(OCc3ccccc3)ccc21 | inactive | – |
| CN(C)CCCCCCN(C)C | inactive | – |
| COc1ccccc1N1CCN(CC(O)COc2cccc3ccccc23)CC1 (stereo not given) | inactive | – |
| CCCCOCC(C)OCC(C)O (stereo not given) | inactive | – |
| C[C@H]1[C@H]2CC[C@H]3[C@@H]4CC=C5C[C@@H](N(C)C)CC[C@]5(C)[C@H]4CC[C@]23CN1C | 0.729 µM (active) | – |
| CC(=O)Oc1ccc([N+](=O)[O-])cc1CCl | inactive | – |
| CC(C)(C)C1CCCCC1=O (stereo not given) | inactive | – |
| C=C1c2cccc(O)c2C(O)=C2C(=O)[C@]3(O)C(O)=C(C(N)=O)C(=O)[C@@H](N(C)C)[C@@H]3[C@@H](O)[C@H]12 | inactive | – |
| BrCc1cccc(Oc2ccccc2)c1 | inactive | – |
| CCCCCCC(O)CCCCCCCCCCC(=O)O (stereo not given) | inactive | – |
| COC(OC)(C(=O)c1ccccc1)c1ccccc1 | inactive | – |
| CCCCCCCCCCCCCBr | inactive | – |
| Oc1cccc(-c2c3nc(c(-c4cccc(O)c4)c4ccc([nH]4)c(-c4cccc(O)c4)c4nc(c(-c5cccc(O)c5)c5ccc2[nH]5)CC4)C=C3)c1 | inactive | – |
| O=C1CCC/C=C\CCCCCCCCCC1 | inactive | – |
| O=C1Nc2ccc(Cl)cc2[C@@](C#CC2CC2)(C(F)(F)F)O1 | inactive | – |
| C[C@@H]1CC[C@H]2C(C)(C)[C@H]3C[C@@]12CC[C@@]3(C)O | inactive | – |
| OCCc1ccncc1 | inactive | – |
| CCC(C)[O-].CCC(C)[O-].CCOC(=O)/C=C(/C)[O-].[Al+3] | inactive | – |
| O=C1CCCCCO1 | inactive | – |
| O=c1oc2cc(O)ccc2c2oc3cc(O)ccc3c12 | inactive | – |

| Compound | Potency | activity, negative = inhibition |
| --- | --- | --- |
| N#CCCNCCC#N | inactive | – |
| CC1=Nc2ccccc2C1(C)C | inactive | – |
| CCCCCC/C=C\CCCCCCCC(=O)O | inactive | – |
| C=CC(=O)OCC1CC2CC1C1CCC(COC(=O)C=C)C21 (stereo not given) | inactive | – |
| Cc1ccc(N)cc1O | inactive | – |
| O=C(Cl)c1ccc(F)c(Cl)c1 | inactive | – |
| C=C(C)C(=O)OCCOC(=O)CC(C)=O | inactive | – |
| O=C(c1ccccc1)c1cc(Cl)ccc1O | 20 µM (active) | – |
| O=C(Nc1ncc([N+](=O)[O-])s1)c1cccs1 | inactive | – |
| O=C(Nc1ccccc1)c1cc(Cl)ccc1O | inactive | – |
| CCCC[N+](C)(CCCC)CCCC | inactive | – |
| CCS(=O)(=O)c1ccc(OC)c(C(=O)OC)c1 | inactive | – |
| CCOC(=O)C1=C[C@]2(CC)CCCN3CCc4c(n1c1ccccc41)[C@@H]32 | inactive | – |
| O=C1c2ccccc2C(=O)c2c(O)ccc(O)c21 | inactive | – |
| CCCCN1C[C@H](O)[C@@H](O)[C@H](O)[C@H]1CO | inactive | – |
| CNC(C)=O | inactive | – |
| COc1cc(S(=O)(=O)Nc2ccccc2)c(OC)cc1N | inactive | – |
| Nc1ccc(/C=C/c2ccc(N)cc2S(=O)(=O)O)c(S(=O)(=O)O)c1 | – | 18% [at 0.232 µM] |
| CCC(C)N (stereo not given) | inactive | – |
| CSc1c(Cl)c(Cl)c(Cl)c(Cl)c1Cl | inactive | – |
